Entries with a potency or affinity are not part of this list.

Usually Inhibition stands for the change of the read-out against control, counted positive when it falls.

The subject of this experiment is Staphylococcus aureus. To be noted: Concentration 32 ug.mL-1; ASSAY_TEST Inhibition of Bacterial Growth; detection method Absorption (OD600); MEDIA CAMHB; plate type 384well; NBS; CORNING #3640; time 18 hr.
For the compound `C=C1CC(C(=O)OC)(C(=O)OC)C[C@@H]1[C@H](c1ccccc1)n1ccc2ccccc21`, the Inhibition stood at 19.16%. In the case of `C[C@]12CC[C@@](C)(O1)[C@H]1C=C[C@H](OC(=O)c3ccccc3)[C@H]12`, the Inhibition is given as 17.97%.

Turning to `C[C@]12CC[C@@](C3CCCC3)(O1)[C@H]1C=C[C@H](OC(=O)c3ccccc3)[C@H]12`, the Inhibition is given as 23.21%. As for `C[C@]12CC[C@@H](O1)[C@H]1C=C[C@H](OC(=O)c3ccccc3)[C@H]12`, the figure is 21.38%; as for `C=C1CC(COCc2ccc(OC)cc2)(COCc2ccc(OC)cc2)C[C@@H]1[C@@H](Nc1ccc(Br)cc1)c1ccccc1`, -1.38%; as for `C[C@@H]1CC(=O)C=C2C(=O)[C@@H]3[C@@H](C3(C)C)[C@]21C`, 24.26%. As for `C=C1CC(C(=O)OC)(C(=O)OC)C[C@@H]1[C@H](c1ccccc1)n1ccc2ccc(Cl)cc21`, the figure is 17.85%; as for `C=C1CC(C(=O)OC)(C(=O)OC)C[C@@H]1[C@@H](NS(=O)(=O)c1ccc(C)cc1)c1ccccc1`, 21%; as for `C[C@]12CC[C@@](c3ccc4ccccc4c3)(O1)[C@H]1C=C[C@H](OC(=O)c3ccccc3)[C@H]12`, 16.21%.

Turning to `C=C1CC(COC)(COC)C[C@@H]1[C@@H](Nc1ccc(Br)cc1)c1ccccc1`, the Inhibition is listed as 4.73%. `C=C1CC2(COC(C)(C)OC2)C[C@@H]1[C@@H](Nc1ccc(Br)cc1)c1ccccc1`: the Inhibition is given as 25.91%.

For the origin of these results see ChEMBL document CHEMBL4513151, “CO-ADD screening of Institut Català d'Investigació Química (Spain) compounds”.
